Data as given in the supplement of paper PMC10849652.
Of roughly 7,900 targets only a part is listed; those with a hit were picked by preference. About 0.6% of all pairs of compound and target were hits. A number with no mark means an inactive call.

What follows are targets tested with CC[C@@H]1C(=O)N(C)c2cnc(Nc3ccc(C(=O)N[C@H]4CC[C@H](N5CCN(CC6CC6)CC5)CC4)cc3OC)nc2N1C(C)C [volasertib] (assay: log2 fold change, soluble protein after heating vs DMSO (PISA); higher = thermal stabilisation; K562 cells, 10 uM, 30 min; active = over 0.2 and 3.5 SD of the protein, either way, in both replicates (recomputed)).
In short: (§1)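 Soluble protein was quantified by TMTpro 16plex LC-MS/MS after channel sums were equalised. It was obtained as the supernatant after 21,000xg for 90 min from pooled aliquots of K562 cells (2×10^6 cells/mL, 10 μM compound, 30 min) heated for 3 min across 48°C-58°C and extracted in PBS with 0.5% NP-40 at 4°C. Thermal stability values are relative to control samples and come from duplicates. They are given as log2 fold changes.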

Chain of UniProt P49189 (P49189 whole entry, looked up): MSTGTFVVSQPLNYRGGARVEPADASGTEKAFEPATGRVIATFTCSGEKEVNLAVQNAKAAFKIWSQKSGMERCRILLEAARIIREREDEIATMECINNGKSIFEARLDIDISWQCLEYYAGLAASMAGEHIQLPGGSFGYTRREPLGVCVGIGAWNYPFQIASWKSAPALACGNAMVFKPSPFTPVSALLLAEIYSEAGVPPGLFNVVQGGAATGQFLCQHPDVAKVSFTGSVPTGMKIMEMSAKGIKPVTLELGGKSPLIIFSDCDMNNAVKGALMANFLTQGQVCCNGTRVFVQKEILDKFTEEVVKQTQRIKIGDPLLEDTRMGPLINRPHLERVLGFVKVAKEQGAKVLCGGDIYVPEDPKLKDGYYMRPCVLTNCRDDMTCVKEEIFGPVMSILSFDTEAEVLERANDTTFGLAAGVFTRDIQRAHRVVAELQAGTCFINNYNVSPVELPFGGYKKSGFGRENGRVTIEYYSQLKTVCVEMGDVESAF
Chain of UniProt O14727 (O14727 whole entry, looked up): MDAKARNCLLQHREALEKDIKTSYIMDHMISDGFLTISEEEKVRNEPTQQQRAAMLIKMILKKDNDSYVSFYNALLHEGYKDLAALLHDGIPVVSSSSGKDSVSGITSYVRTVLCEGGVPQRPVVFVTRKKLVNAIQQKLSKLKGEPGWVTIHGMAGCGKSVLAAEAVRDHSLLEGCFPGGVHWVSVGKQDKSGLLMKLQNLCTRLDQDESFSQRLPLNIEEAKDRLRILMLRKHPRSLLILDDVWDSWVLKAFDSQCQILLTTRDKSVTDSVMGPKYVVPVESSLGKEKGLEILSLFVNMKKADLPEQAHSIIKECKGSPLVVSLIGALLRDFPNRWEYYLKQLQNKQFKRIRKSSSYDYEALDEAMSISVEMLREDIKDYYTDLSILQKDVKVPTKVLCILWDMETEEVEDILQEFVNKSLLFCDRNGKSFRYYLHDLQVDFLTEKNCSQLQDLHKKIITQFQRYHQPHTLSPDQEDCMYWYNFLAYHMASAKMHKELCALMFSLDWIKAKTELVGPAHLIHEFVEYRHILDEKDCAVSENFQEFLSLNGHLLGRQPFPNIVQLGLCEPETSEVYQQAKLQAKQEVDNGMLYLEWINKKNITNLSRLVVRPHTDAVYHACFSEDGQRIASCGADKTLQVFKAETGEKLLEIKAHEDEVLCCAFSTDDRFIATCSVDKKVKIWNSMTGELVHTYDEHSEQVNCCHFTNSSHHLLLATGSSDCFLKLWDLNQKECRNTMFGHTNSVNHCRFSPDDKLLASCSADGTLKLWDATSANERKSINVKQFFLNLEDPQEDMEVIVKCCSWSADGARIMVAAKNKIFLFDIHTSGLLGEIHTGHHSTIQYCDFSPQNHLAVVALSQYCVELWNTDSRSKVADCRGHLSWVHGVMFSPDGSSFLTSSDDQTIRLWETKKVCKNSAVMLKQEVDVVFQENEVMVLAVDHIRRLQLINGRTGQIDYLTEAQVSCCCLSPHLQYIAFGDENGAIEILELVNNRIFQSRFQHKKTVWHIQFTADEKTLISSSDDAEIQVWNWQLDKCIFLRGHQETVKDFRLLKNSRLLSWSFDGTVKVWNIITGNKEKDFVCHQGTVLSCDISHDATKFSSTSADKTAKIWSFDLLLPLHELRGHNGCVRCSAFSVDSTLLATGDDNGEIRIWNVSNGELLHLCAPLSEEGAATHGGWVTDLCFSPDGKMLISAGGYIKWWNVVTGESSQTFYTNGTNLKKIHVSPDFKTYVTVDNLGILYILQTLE
Chain of UniProt Q02252 (Q02252 whole entry, looked up): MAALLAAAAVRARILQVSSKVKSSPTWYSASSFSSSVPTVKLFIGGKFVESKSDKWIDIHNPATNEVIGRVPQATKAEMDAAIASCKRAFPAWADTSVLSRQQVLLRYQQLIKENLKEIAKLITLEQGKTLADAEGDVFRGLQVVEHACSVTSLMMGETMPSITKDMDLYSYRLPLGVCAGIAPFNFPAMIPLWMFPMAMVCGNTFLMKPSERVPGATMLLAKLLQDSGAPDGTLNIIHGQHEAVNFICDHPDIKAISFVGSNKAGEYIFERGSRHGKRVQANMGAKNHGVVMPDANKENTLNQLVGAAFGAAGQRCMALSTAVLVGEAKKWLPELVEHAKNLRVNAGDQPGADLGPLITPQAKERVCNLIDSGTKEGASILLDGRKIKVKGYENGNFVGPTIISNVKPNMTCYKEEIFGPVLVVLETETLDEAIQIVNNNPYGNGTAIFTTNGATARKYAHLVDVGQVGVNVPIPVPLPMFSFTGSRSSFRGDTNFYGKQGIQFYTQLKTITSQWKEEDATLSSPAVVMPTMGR
Chain of UniProt Q13685 (Q13685 whole entry, looked up): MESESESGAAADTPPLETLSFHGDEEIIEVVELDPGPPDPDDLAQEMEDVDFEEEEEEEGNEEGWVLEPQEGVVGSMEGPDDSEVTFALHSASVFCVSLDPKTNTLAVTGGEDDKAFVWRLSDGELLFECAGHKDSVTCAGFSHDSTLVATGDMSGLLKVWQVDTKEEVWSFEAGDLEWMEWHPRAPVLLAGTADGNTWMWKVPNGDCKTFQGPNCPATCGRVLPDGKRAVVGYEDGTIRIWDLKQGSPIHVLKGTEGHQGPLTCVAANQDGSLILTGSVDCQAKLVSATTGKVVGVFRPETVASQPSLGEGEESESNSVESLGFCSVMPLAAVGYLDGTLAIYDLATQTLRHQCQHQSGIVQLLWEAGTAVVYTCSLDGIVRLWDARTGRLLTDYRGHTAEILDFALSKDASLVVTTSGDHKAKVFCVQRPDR
Chain of UniProt Q9NX38 (Q9NX38 whole entry, looked up): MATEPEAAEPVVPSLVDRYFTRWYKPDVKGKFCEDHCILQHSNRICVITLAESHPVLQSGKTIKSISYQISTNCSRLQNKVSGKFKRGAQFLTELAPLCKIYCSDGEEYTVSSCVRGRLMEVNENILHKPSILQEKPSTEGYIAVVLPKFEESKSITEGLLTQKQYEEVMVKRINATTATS
Chain of UniProt Q96P47 (Q96P47 whole entry, looked up): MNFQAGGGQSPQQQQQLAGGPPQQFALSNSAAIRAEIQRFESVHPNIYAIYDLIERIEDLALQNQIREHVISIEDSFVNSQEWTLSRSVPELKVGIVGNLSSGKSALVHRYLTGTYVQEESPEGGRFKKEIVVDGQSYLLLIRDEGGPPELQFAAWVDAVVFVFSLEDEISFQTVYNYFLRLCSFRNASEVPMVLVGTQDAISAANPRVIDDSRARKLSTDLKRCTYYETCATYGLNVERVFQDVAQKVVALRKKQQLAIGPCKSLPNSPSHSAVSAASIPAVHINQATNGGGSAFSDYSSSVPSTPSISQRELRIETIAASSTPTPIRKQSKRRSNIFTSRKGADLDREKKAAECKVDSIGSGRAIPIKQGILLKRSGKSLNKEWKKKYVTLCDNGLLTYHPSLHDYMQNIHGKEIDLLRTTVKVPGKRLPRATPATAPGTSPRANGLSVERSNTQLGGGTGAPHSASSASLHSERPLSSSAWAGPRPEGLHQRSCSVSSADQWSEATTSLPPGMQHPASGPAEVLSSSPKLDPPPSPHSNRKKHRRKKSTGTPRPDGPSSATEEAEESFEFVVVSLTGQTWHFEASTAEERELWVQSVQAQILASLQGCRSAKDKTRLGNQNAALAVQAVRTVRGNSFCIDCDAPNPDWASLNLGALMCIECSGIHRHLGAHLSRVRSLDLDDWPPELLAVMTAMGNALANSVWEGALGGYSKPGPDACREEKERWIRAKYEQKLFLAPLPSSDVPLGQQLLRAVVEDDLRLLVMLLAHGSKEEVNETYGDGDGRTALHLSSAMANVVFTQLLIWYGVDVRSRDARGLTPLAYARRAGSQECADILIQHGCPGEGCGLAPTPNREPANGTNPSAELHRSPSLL
Chain of UniProt P02749 (P02749 whole entry, looked up): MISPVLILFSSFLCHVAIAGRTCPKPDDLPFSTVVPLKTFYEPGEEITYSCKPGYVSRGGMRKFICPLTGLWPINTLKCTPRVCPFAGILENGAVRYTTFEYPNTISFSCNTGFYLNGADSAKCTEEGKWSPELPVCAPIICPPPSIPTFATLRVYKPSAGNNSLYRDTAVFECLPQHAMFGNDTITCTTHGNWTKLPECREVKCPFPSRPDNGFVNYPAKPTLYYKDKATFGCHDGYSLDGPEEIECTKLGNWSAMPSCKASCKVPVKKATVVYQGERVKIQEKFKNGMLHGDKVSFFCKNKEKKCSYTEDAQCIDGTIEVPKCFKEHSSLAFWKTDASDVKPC
Chain of UniProt Q8N6H7 (Q8N6H7 whole entry, looked up): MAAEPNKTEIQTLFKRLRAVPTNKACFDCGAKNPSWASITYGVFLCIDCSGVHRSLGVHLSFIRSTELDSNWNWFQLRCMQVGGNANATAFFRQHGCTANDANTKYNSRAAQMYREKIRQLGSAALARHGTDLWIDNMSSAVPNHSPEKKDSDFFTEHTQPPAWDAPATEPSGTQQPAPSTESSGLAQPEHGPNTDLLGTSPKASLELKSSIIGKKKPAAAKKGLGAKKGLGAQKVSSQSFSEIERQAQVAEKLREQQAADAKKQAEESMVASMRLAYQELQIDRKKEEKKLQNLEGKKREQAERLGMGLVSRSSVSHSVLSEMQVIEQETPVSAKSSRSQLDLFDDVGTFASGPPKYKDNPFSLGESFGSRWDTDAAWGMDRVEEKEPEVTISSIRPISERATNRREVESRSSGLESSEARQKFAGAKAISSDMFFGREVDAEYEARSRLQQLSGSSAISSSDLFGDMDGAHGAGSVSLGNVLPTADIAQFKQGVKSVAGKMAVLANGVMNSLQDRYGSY
Chain of UniProt P08758 (P08758 whole entry, looked up): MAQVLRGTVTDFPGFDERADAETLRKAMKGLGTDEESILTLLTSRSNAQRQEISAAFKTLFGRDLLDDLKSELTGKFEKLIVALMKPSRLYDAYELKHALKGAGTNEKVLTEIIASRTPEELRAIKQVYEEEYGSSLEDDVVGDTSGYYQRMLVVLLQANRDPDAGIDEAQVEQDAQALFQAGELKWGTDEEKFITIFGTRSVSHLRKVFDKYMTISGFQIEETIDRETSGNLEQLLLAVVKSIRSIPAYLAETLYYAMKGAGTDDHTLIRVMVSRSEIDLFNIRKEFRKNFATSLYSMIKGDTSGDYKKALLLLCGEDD

Target | log2 fold change
APAF1 (UniProt O14727) | -0.076
ABITRAM (UniProt Q9NX38) | -0.11
AIF1 (UniProt P55008) | 0.047
ALKBH4 (UniProt Q9NXW9) | -0.263
BRD3 (UniProt Q15059) | 1.46 (active)
ADD3 isoform 2 (UniProt Q9UEY8) | -0.037
ARHGAP4 isoform 2 (UniProt P98171) | -0.112
ALDH9A1 (UniProt P49189) | 0.009
ALDH6A1 (UniProt Q02252) | -0.011
APOH (UniProt P02749) | -0.443
AGAP3 isoform 4 (UniProt Q96P47) | -0.038
ANK2 (UniProt Q01484) | -0.071
AAMP (UniProt Q13685) | 0.051

The targets below were run with CC[C@H](C)N1C=C(C2=C(C=C(C=C21)C3=CN=C(C=C3)N4CCNCC4)C(=O)NCC5=C(C=C(NC5=O)C)C)C in the same assay as above.
In short: as §1

Target | log2 fold change
ABHD17A isoform 2 (UniProt Q96GS6) | -0.084
AASDH (UniProt Q4L235) | 0.141
ARFGAP2 (UniProt Q8N6H7) | 0.067
ACTBL2 (UniProt Q562R1) | -0.133
AMD1 (UniProt P17707) | 0.099
BRD4 (UniProt O60885) | -0.007
ADPRH (UniProt P54922) | 0.036
ANXA5 (UniProt P08758) | 0.04
BTBD6 (UniProt Q96KE9) | -0.033
BYSL (UniProt Q13895) | 0.072
ARRDC1 (UniProt Q8N5I2) | -0.09
BRIP1 (UniProt Q9BX63) | -0.004
ADAM15 (UniProt Q13444) | -0.02
AFG1L (UniProt Q8WV93) | 0.207
ASS1 (UniProt P00966) | 0.412
APOBEC3G (UniProt Q9HC16) | 0.051
ATF7 isoform 6 (UniProt P17544) | 0.041
AIFM2 (UniProt Q9BRQ8) | -0.058
ASB6 (UniProt Q9NWX5) | 0.028
APAF1 (UniProt O14727) | 0.187
ABITRAM (UniProt Q9NX38) | 0.088
BRD3 (UniProt Q15059) | -0.088
ARHGAP4 isoform 2 (UniProt P98171) | 0.048
ALDH9A1 (UniProt P49189) | 0.111
ALDH6A1 (UniProt Q02252) | -0.059
APOH (UniProt P02749) | -0.167
AGAP3 isoform 4 (UniProt Q96P47) | 0.105
ANK2 (UniProt Q01484) | -0.003
AAMP (UniProt Q13685) | -0.016

What follows are targets tested with CC[C@H](C)[C@@H](C(=O)N[C@@H]([C@@H](C)O)C(=O)N[C@@H](CC(C)C)C(=O)[C@]1(CO1)C)NC(=O)[C@H]([C@@H](C)CC)N(C)C(=O)C [epoxomicin] in the same assay as above.
In short: as §1

Target | log2 fold change
ABHD17A isoform 2 (UniProt Q96GS6) | -0.057
AASDH (UniProt Q4L235) | 0.028
ARFGAP2 (UniProt Q8N6H7) | 0.009
ACTBL2 (UniProt Q562R1) | -0.1
AMD1 (UniProt P17707) | 0.057
BRD4 (UniProt O60885) | 0.136
ADPRH (UniProt P54922) | -0.04
ANXA5 (UniProt P08758) | 0.068
BTBD6 (UniProt Q96KE9) | -0.059
BYSL (UniProt Q13895) | 0.118
ALDH2 isoform 2 (UniProt P05091) | -0.176
ARRDC1 (UniProt Q8N5I2) | -0.057
BRIP1 (UniProt Q9BX63) | -0.008
ADAM15 (UniProt Q13444) | 0.034
ABCA3 (UniProt Q99758) | 0
AFG1L (UniProt Q8WV93) | 0.035

Target | log2 fold change
BRD8 isoform 2 (UniProt Q9H0E9) | -0.105
ASS1 (UniProt P00966) | 0.025
APOBEC3G (UniProt Q9HC16) | -0.146
ATF7 isoform 6 (UniProt P17544) | -0.028
AIFM2 (UniProt Q9BRQ8) | -0.035
ASB6 (UniProt Q9NWX5) | -0.094
APAF1 (UniProt O14727) | -0.045
ABITRAM (UniProt Q9NX38) | 0.055
AIF1 (UniProt P55008) | -0.727 (active)
ALKBH4 (UniProt Q9NXW9) | 0.117
ADD3 isoform 2 (UniProt Q9UEY8) | -0.022
ALDH9A1 (UniProt P49189) | -0.011
ALDH6A1 (UniProt Q02252) | 0
AGAP3 isoform 4 (UniProt Q96P47) | 0.034
AAMP (UniProt Q13685) | -0.017
